Test results taken from the supplement of paper PMC10849652.
Of roughly 7,900 targets only a part is listed; those with a hit were picked by preference. About 0.6% of all pairs of compound and target were hits.

Legend:
Assay in all cases: log2 fold change, soluble protein after heating vs DMSO (PISA); higher = thermal stabilisation; K562 cells, 10 uM, 30 min; active = over 0.2 and 3.5 SD of the protein, either way, in both replicates (recomputed)
[1] = compound: CC[C@@H]1C(=O)N(C)c2cnc(Nc3ccc(C(=O)NC4CCN(C)CC4)cc3OC)nc2N1C1CCCC1
Method in brief: (§1)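 K562 cells (2×10^6 cells/mL) were treated with 10 μM compound for 30 min, and aliquots were heated for 3 min over 48°C-58°C. Pooled aliquots were extracted in PBS with 0.5% NP-40 at 4°C, and the supernatant after 21,000xg for 90 min was measured by TMTpro 16plex LC-MS/MS with channel sums equalised. Reported thermal stability, relative to control samples and from duplicates, is a log2 fold change.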

volasertib = compound: CC[C@@H]1C(=O)N(C)c2cnc(Nc3ccc(C(=O)N[C@H]4CC[C@H](N5CCN(CC6CC6)CC5)CC4)cc3OC)nc2N1C(C)C [volasertib]
Method in brief: as §1

[2] = compound: CC[C@H](C)N1C=C(C2=C(C=C(C=C21)C3=CN=C(C=C3)N4CCNCC4)C(=O)NCC5=C(C=C(NC5=O)C)C)C
Method in brief: as §1

epoxomicin = compound: CC[C@H](C)[C@@H](C(=O)N[C@@H]([C@@H](C)O)C(=O)N[C@@H](CC(C)C)C(=O)[C@]1(CO1)C)NC(=O)[C@H]([C@@H](C)CC)N(C)C(=O)C [epoxomicin]
Method in brief: as §1

[3] = compound: CCn1c(C(=O)N(C2CC2)C2CC2)cc2c3c(ncn3C)c(Nc3cc(C)n(C)n3)nc21
Method in brief: as §1

[4] = compound: CCn1cc(-c2ccnc3[nH]c(-c4cccc(CN(C)C)c4)cc23)c(-c2ccc(NC(=O)N(C)C)cc2)n1
Method in brief: as §1

[5] = compound: CN(C)CC(=O)Nc1ccc2[nH]c(=O)c3ccccc3c2c1
Method in brief: as §1

rosiglitazone = compound: CN(CCOC1=CC=C(C=C1)C[C@H]2C(=O)NC(=O)S2)C3=CC=CC=N3 (racemic) [rosiglitazone]
Method in brief: as §1

[6] = compound: CN1C2=C(C3=C1C(=O)N(N=C3)CC4=CC(=CC=C4)N)SC(=C2)S(=O)C
Method in brief: as §1

[7] = compound: CN1CCC(CNc2ccc3ncc(-c4cccc(OC(F)(F)F)c4)n3n2)CC1
Method in brief: as §1

saracatinib = compound: CN1CCN(CCOc2cc(OC3CCOCC3)c3c(Nc4c(Cl)ccc5c4OCO5)ncnc3c2)CC1 [saracatinib]
Method in brief: as §1

sotrastaurin = compound: CN1CCN(c2nc(C3=C(c4c[nH]c5ccccc45)C(=O)NC3=O)c3ccccc3n2)CC1 [sotrastaurin]
Method in brief: as §1

alvocidib = compound: CN1CC[C@H](c2c(O)cc(O)c3c(=O)cc(-c4ccccc4Cl)oc23)[C@H](O)C1 [alvocidib]
Method in brief: as §1

Tubastatin A = compound: CN1CCc2c(c3ccccc3n2Cc2ccc(C(=O)NO)cc2)C1 [Tubastatin A]
Method in brief: as §1

[8] = compound: CNC(=O)C1=CC=CC=C1NC2=NC(=NC=C2Cl)NC3=C(C=C(C=C3)N4CCOCC4)OC
Method in brief: as §1

defactinib = compound: CNC(=O)c1ccc(Nc2ncc(C(F)(F)F)c(NCc3nccnc3N(C)S(C)(=O)=O)n2)cc1 [defactinib]
Method in brief: as §1

rucaparib = compound: CNCc1ccc(-c2[nH]c3cc(F)cc4c3c2CCNC4=O)cc1 [rucaparib]
Method in brief: as §1

[9] = compound: CNc1nc(-c2ccc3c(N)n[nH]c3c2)cc(N2C[C@@H](C(=O)NC3CCCCC3)CC[C@H]2C)n1
Method in brief: as §1

encorafenib = compound: COC(=O)N[C@@H](C)CNc1nccc(-c2cn(C(C)C)nc2-c2cc(Cl)cc(NS(C)(=O)=O)c2F)n1 [encorafenib]
Method in brief: as §1

[10] = compound: COC(=O)[C@H](CCSC)NC(=O)C1=C(C=C(C=C1)NC[C@H](CS)N)C2=CC=CC=C2
Method in brief: as §1

Measured: log2 fold change

UCHL5 (UniProt Q9Y5K5)
UniProt Q9Y5K5, sequence (Q9Y5K5 whole entry, looked up): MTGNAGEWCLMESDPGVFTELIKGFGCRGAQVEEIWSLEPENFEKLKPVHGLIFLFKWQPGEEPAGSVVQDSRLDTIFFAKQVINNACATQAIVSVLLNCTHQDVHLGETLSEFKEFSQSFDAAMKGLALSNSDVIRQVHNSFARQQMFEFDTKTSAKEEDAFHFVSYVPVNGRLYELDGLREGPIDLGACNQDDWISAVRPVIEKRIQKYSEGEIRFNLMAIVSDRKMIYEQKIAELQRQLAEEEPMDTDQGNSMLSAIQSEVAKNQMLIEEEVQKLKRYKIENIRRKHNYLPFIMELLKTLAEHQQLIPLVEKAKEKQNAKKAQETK
inactive: [1] -0.113 | [2] 0.074 | epoxomicin 0.116 | [3] -0.017 | [4] -0.028 | [5] 0.04 | rosiglitazone 0.03 | [6] -0.003 | [7] -0.099 | saracatinib -0.044 | sotrastaurin -0.057 | alvocidib -0.097 | Tubastatin A 0.148 | [8] 0.013 | defactinib -0.107 | rucaparib 0.074 | [9] -0.001 | encorafenib 0.091 | [10] -0.028
active: volasertib -0.295

WDR11 (UniProt Q9BZH6)
active: rucaparib -0.382
inactive: [1] 0.079 | volasertib 0.031 | [2] -0.183 | epoxomicin 0 | [3] 0.062 | [4] 0.089 | [5] -0.061 | rosiglitazone 0.08 | [6] 0.009 | [7] -0.131 | saracatinib -0.079 | sotrastaurin 0.059 | alvocidib 0.06 | Tubastatin A -0.029 | [8] -0.021 | defactinib 0.016 | [9] -0.052 | encorafenib -0.034 | [10] 0.017

UBXN10 (UniProt Q96LJ8)
UniProt Q96LJ8, sequence (Q96LJ8 whole entry, looked up): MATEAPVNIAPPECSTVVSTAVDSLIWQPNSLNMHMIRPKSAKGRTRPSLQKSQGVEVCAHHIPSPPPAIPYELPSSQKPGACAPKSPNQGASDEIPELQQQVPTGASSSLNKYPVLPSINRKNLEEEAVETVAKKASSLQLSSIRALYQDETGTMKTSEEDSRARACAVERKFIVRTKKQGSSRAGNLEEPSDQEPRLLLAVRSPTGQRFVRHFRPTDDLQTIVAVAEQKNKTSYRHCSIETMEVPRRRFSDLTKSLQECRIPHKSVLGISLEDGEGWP
inactive: [1] -0.057 | volasertib -0.319 | [2] 0.156 | epoxomicin 0.127 | [3] 0.034 | [4] 0.014 | [5] -0.088 | rosiglitazone 0.009 | [6] 0.087 | [7] -0.103 | saracatinib 0.111 | sotrastaurin 0.122 | alvocidib -0.021 | Tubastatin A 0.036 | [8] -0.152 | defactinib 0.254 | rucaparib -0.05 | [9] -0.049 | encorafenib -0.074 | [10] 0.014

TUT4 (UniProt Q5TAX3)
UniProt Q5TAX3, sequence (Q5TAX3 whole entry, looked up): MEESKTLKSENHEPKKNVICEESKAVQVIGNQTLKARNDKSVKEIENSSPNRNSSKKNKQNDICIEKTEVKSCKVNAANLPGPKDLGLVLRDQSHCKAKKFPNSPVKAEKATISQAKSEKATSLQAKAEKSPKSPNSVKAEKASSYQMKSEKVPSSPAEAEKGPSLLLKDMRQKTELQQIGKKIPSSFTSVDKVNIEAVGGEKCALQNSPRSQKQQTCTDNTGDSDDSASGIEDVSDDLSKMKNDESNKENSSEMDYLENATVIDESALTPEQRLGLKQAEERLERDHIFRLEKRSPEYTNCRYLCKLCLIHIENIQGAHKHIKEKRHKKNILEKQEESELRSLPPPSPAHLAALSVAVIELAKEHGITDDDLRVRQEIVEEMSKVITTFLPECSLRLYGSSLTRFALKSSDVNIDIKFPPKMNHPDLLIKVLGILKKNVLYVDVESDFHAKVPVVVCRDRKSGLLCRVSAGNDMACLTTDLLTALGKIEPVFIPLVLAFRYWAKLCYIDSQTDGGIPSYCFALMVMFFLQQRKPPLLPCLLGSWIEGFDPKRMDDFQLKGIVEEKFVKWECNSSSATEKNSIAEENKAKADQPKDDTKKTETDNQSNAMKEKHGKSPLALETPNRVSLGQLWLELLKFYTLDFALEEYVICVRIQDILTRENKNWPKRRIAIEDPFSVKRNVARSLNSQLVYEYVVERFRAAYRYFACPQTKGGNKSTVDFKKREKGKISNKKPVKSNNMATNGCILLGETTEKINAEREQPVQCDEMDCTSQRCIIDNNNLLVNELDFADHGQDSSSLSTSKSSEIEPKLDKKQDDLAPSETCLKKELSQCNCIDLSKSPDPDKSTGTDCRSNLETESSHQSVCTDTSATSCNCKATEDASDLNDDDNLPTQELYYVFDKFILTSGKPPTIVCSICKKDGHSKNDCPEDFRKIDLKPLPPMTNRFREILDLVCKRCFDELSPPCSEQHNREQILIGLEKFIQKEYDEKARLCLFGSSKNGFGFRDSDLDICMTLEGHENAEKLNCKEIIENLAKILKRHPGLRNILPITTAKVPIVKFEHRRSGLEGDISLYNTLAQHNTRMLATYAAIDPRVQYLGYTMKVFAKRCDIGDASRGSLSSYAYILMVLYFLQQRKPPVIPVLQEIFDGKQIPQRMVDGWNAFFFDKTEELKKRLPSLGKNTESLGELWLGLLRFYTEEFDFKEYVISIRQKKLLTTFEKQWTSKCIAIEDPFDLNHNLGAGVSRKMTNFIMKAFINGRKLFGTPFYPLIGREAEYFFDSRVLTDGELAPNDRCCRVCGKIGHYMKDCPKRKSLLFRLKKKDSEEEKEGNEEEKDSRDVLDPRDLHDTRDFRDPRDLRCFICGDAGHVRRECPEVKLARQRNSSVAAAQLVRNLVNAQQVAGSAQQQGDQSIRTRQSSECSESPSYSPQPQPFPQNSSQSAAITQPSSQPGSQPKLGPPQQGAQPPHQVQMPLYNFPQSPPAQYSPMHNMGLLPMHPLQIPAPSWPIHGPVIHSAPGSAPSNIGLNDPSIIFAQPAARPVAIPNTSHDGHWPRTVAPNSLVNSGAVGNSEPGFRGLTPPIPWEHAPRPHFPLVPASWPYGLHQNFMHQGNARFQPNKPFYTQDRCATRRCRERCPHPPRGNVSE
inactive: [1] -0.064 | volasertib -0.229 | [2] -0.15 | epoxomicin -0.219 | [3] -0.041 | [4] 0.046 | [5] 0.018 | rosiglitazone -0.012 | [7] -0.235 | saracatinib -0.089 | sotrastaurin 0.003 | alvocidib 0.112 | Tubastatin A 0.073 | [8] -0.075 | defactinib -0.095 | rucaparib -0.001 | [9] -0.008 | encorafenib -0.144 | [10] 0.082
active: [6] 0.566

TXNIP (UniProt Q9H3M7)
UniProt Q9H3M7, sequence (Q9H3M7 whole entry, looked up): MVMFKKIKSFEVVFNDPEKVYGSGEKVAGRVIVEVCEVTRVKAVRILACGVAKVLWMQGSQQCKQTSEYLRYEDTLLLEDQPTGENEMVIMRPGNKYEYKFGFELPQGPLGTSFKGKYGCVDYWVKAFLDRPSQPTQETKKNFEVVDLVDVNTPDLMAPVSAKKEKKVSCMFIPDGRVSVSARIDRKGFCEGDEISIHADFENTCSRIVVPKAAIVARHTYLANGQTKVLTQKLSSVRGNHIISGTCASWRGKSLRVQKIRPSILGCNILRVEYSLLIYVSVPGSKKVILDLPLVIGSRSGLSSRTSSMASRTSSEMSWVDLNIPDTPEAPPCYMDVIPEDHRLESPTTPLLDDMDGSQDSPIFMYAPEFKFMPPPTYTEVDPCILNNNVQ
active: [7] -0.793
inactive: [1] 0.112 | volasertib 0.021 | [2] 0.053 | epoxomicin 0.054 | [3] 0.212 | [4] -0.066 | [5] -0.026 | rosiglitazone 0.036 | [6] -0.07 | saracatinib -0.074 | sotrastaurin 0 | alvocidib -0.307 | Tubastatin A 0.06 | [8] 0.179 | defactinib -0.085 | rucaparib -0.026 | [9] 0.243 | encorafenib 0.01 | [10] 0.07

WDR62 isoform 4 (UniProt O43379)
active: volasertib -0.496
inactive: [1] -0.02 | [2] 0.04 | epoxomicin 0 | [3] 0.006 | [4] 0.007 | [5] -0.035 | rosiglitazone 0.064 | [6] 0.047 | [7] -0.161 | saracatinib -0.025 | sotrastaurin 0.037 | alvocidib -0.074 | Tubastatin A 0.027 | [8] -0.165 | defactinib -0.06 | rucaparib -0.035 | [9] 0.017 | encorafenib 0.015 | [10] 0.014

TMEM263 (UniProt Q8WUH6)
inactive: volasertib -0.5 | [2] -0.03 | epoxomicin 0.005 | [3] -0.004 | [4] -0.105 | [5] 0.024 | rosiglitazone 0.015 | [6] -0.057 | saracatinib 0.027 | sotrastaurin -0.046 | alvocidib 0.025 | Tubastatin A -0.049 | [8] -0.161 | defactinib 0.007 | rucaparib -0.031 | [9] -0.057 | encorafenib 0.015 | [10] -0.015
active: [1] -0.462 | [7] -1.32

UBE4B isoform 4 (UniProt O95155)
UniProt O95155, sequence (O95155 whole entry, looked up): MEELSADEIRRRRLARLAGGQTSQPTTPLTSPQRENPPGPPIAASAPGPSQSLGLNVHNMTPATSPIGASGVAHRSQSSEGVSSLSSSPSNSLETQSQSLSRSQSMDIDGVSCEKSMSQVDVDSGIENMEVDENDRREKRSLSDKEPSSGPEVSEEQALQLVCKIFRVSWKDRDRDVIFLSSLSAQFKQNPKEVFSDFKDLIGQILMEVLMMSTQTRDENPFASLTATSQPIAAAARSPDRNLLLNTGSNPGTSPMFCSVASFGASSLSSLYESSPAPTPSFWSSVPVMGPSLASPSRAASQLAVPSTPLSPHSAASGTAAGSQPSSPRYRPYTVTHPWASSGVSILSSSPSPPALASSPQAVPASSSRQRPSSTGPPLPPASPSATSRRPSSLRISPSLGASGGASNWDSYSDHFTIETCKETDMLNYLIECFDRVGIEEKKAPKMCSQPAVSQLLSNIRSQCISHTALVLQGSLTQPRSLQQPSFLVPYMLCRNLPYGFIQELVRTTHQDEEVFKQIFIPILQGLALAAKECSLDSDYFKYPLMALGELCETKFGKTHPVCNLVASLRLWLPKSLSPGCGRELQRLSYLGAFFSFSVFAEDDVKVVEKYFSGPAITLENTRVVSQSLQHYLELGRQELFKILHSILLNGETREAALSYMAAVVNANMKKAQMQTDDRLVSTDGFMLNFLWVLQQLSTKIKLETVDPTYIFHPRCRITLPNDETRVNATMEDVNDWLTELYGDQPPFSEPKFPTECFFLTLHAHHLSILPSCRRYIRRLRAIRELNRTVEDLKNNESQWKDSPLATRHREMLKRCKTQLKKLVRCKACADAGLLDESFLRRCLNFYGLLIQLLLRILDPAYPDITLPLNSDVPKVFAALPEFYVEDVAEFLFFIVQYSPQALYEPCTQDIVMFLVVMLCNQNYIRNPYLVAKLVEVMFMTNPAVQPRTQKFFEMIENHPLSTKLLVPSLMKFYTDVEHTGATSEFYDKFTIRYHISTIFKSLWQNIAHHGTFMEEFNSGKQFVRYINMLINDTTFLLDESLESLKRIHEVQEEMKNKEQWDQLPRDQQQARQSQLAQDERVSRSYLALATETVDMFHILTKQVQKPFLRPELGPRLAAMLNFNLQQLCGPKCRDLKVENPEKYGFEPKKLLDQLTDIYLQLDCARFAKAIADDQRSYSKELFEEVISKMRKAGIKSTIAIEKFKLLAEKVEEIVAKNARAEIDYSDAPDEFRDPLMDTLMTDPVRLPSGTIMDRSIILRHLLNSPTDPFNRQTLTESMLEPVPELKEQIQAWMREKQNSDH
active: volasertib -0.229
inactive: [1] -0.046 | [2] 0.024 | epoxomicin 0.023 | [3] 0 | [4] -0.005 | [5] 0.01 | rosiglitazone 0.05 | [6] -0.003 | [7] -0.079 | saracatinib 0.018 | sotrastaurin -0.038 | alvocidib -0.104 | Tubastatin A 0.016 | [8] 0.02 | defactinib -0.071 | rucaparib -0.077 | [9] -0.058 | encorafenib 0.01 | [10] -0.001
